# The full list was thinned out, with hits kept by preference.
# Shiga inhibitor = inhibitors of Shiga toxin in Vero cells; inhibition, % at 38.7 µM; 9.2% of 290,000 active; AID 2315; Vero cells, Shiga toxin protein synthesis inhibition reporter; in the data active = inhibition mostly above about 28%, no sharp cut-off; inactive = mostly below about 43%; note: 0% is about no effect
# LASV entry inh = Lassa virus entry inhibition | Lassa virus pseudotype entry inhibition, cell reporter | Potency, µM (doses to about 37.9 µM), without a hit: at the highest dose activity change, negative = inhibition, actives largely listed as inhibitors | 1.2% of 300,000 active | AID 540256; calls by dose curve; tested in HEK293 cells; note: potency is the fitted concentration of half-maximal effect; % is set by controls: 0 for no effect and ±100 for the full control effect; nearly all actives have a fitted effect of over 50% in size
# CHX counter = affects cycloheximide protein synthesis inhibition readout, counter-screen. cell reporter, cycloheximide protein synthesis inhibition counterscreen. max response, %. 12% of 300,000 active. AID 2314; in the data active = max response mostly above about 13%, no sharp cut-off; inactive = mostly below about 14%; note: read at 38.3 µM for the half of the compounds with a filed dose; 0% is about no effect
# AMA1 RON2 block = AMA1-RON2 (P. falciparum) interaction inhibition; AlphaScreen AMA1-biotinylated RON2 peptide binding; Potency, µM (top dose mostly 58.2 µM), without a hit: top-dose activity change, negative = inhibition, actives largely listed as inhibitors; 0.2% of 360,000 active; AID 720542; active = well fitted inhibition curve with a large enough effect; inconclusive = small, poorly fitted or top-dose-only effect; inactive = no such curve, though single readings can be large or run the other way;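 note: potency is the fitted concentration of half-maximal effect; 0% = vehicle wells and -100% = peptide control; nearly all actives have a fitted effect of over 45% in size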
#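 AMA1 (3D7) with his tag at 25 nM final met compounds first, then biotinylated RON2 peptide at 25 nM; detection used donor plus acceptor beads, 10 µg/mL apiece, read by AlphaScreen after 30 min at room temperature.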
# MARV entry inh = blocks Marburg virus binding to or entry into cells; 1.8% of 300,000 active; Potency, µM (doses to about 37.8 µM), without a hit: top-dose activity change, negative = inhibition, most hits filed as inhibitors; AID 540276; Marburg virus pseudotyped entry inhibition, cell reporter; calls by dose curve; tested in HEK293 cells; note: potency is the fitted concentration of half-maximal effect; % is set by controls: 0 for no effect and ±100 for the full control effect
# An asterisk follows results filed as active; ? = inconclusive; nt = not tested or not shown; [ ] = remark or other dose.
SMILES,Shiga inhibitor,LASV entry inh,CHX counter,AMA1 RON2 block,MARV entry inh
COc1cc(NC(=O)CSc2nccc(C)n2)c(C)cc1[N+](=O)[O-],22.9,20.6%,-3.2,7.3%,?
CC(=O)Nc1ccc(/C=C2/Sc3ccccc3C2=O)cc1,22.4,-20.9%[46.1 µM],9.9,-2.4%,-26.6%[46.1 µM]
Cc1cc(C)cc(C(=O)N2CCN(c3ccccn3)CC2)c1,-5.8,24.3%[46.1 µM],0.8,5.9%,4.0%[46.1 µM]
CCCN(CCC)CCNC(=O)C1(O)c2ccccc2NC(=O)N1c1cccc(OC)c1 (stereo not given),-6.5,nt,-3.1,-4.1%,nt
CCC(=O)c1cn(CC(=O)Nc2ccc(C)cc2C)c2ccccc12,nt,-6.9%,3.5,-3.4%,?
O=C(OCc1ccc(Cl)cc1Cl)c1cccnc1Cl,10.2,2.2%,-0.4,11.8%,0.2%[46.1 µM]
Nc1ccc2oc(-c3ccc4nc[nH]c4c3)nc2c1,26.9,16.4µM*,16.4*,-4.4%,?
CCC(=NCc1ccco1)c1c(O)n(-c2ccc(OC)cc2)c(=O)[nH]c1=O,-5.0,1.64µM*,-1.5,-0.6%,11.2%[46.1 µM]
Cc1onc(-c2ccc3c(c2)OCO3)c1-c1ccc2[nH]ccc2c1,22.1*,nt,2.8,-0.4%,nt
Cc1cc(O)c(S(=O)(=O)c2ccccc2)c(C)c1NS(=O)(=O)c1ccccc1,-8.8,0.9%,-0.3,-17.0%,?
CCc1ccc(/C=C2\SC(=S)N(CCCC(=O)NCCCN3CCOCC3)C2=O)cc1,nt,nt,nt,-2.0%,nt
CC(=O)c1c(C)n(CC(=O)NCc2ccco2)c2ccccc12,-2.5,-26.8%[46.1 µM],-2.5,23.5%,?
CC(=O)Nc1ccc(NC(=O)CCc2nc3cccnc3n2Cc2cccs2)cc1,nt,14.1%[46.1 µM],nt,nt,-13.9%[46.1 µM]
CC(C)NC(=O)N1Cc2cc(C(=O)NC3CCCC3)nc(-c3cccc(-c4cccnc4)c3)c2[C@@H]1CCO,nt,nt,nt,-9.4%,nt
COc1ccc(-c2c(O)c3cc(O)cc(O)c3oc2=O)cc1,71.2*,nt,43.9*,nt,nt
O=C(NCc1ccco1)c1ccc(CS(=O)(=O)Cc2ccc(Cl)cc2)o1,-1.4,-14.0%,-4.1,-10.1%,22.7%
O=S(=O)(c1ccccc1)N(CC(O)Cn1c2ccccc2c2ccccc21)c1ccccc1 (stereo not given),-24.2,?,4.6,-5.0%,?
CC(CC(=O)Nc1nc2ccccc2[nH]1)c1ccccc1 (stereo not given),84.4*,?,45.6*,47.3%,?
O=C(O)c1cccc(N/N=C/c2ccc(OC(F)(F)F)cc2)c1,137.7*,?,77.1*,-5.7%,?
C#CCOCCOCCOCCNc1nc(N2CCN(C(=O)[C@H]([C@@H](C)CC)n3cc([C@@H](N)Cc4ccc(O)cc4)nn3)CC2)nc(N2CCN(C(=O)[C@H](CCCCN)n3cc([C@@H](N)CC(C)C)nn3)CC2)n1,-12.9,nt,34.8*,nt,nt
C=CCOC(=O)c1ccc(N2CCN(c3ccccc3)CC2)nc1,34.2,-0.7%[46.1 µM],20.1*,-0.1%,?
C/C(N)=C(/C#N)C(=O)COC(=O)c1ccccc1C(=O)c1ccc(C)cc1,14.9,-10.0%,3.1,-4.7%,5.8%[46.1 µM]
CCCC(=O)Nc1nnc(/C=C/c2ccc(OC)cc2)s1,21.5,1.0%,19.1*,-0.3%,6.0%[46.1 µM]
Cc1ccnc(NCc2cc(Cl)ccc2O)c1,nt,nt,nt,-8.6%,nt
Cc1cccc(Nc2ccc([N+](=O)[O-])cn2)c1,63.4*,nt,25.5*,1.6%,nt
SMILES,Shiga inhibitor,LASV entry inh,CHX counter,AMA1 RON2 block,MARV entry inh
CCN(Cc1ccncc1)C(=O)CCc1nnc(CCC2CCCCC2)o1,39.3*,6.5%[46.1 µM],23.1*,-7.2%,0.8%[46.1 µM]
O=C1CSc2nc3ccccc3n21,19.0,-1.7%,20.6*,-0.7%,10.9%
COC(=O)c1cc2oc(C)cc2n1CC(=O)Nc1ccc(OC)c(OC)c1,nt,nt,nt,nt,-0.3%[46.1 µM]
CC(=O)OC(C)(C)C1Cc2cc3ccc(=O)oc3cc2O1 (stereo not given),45.4*,nt,22.9,12.1%,nt
CCN(CC)C(=O)C1=C(C)N(CCCOC)C(=O)C(CC(=O)NCCCCc2ccccc2)C1 (stereo not given),nt,nt,nt,7.3%,nt
CCC/C=C/c1ccc(CN2C(C(C)C)C(=O)N(Cc3cn(Cc4ccco4)nn3)CCS2(=O)=O)cc1 (stereo not given),nt,nt,nt,20.1%,nt
COc1ccc2oc(=O)c(-c3nc4ccc(C)cc4[nH]3)cc2c1,nt,-5.1%[46.1 µM],nt,nt,nt
O=C(O)CCn1c(-c2ccccn2)nc2ccccc21,39.5,2.1%[46.1 µM],10.8*,79.3%,21.2%[46.1 µM]
CN(C)C(=O)c1ccc(N=Nc2c(O)c3ccccc3[nH]c2=O)cc1,nt,?,nt,12.5%,?
CCOC(=O)/C(=N\Nc1ncnc2ccccc12)c1ccc(OC)cc1,44.8,?,26.5*,22.7%,?
O=C(Nc1ccc(Br)cc1)Nc1cnccn1,53.5*,nt,21.5*,-4.8%,nt
COc1ccc(N2CCN(C(=O)c3ccc(Cn4c(=S)[nH]c5ccc(N6CCOCC6)cc5c4=O)cc3)CC2)cc1,87.2*,13.8%,40.1*,24.7%,11.7%[46.1 µM]
CCCCOc1ccc(-c2nnc(N)s2)cc1,22.1,7.8%,21.2*,-26.2%,-5.8%
CC(C)(C)c1cc(C(=O)N2CCc3ccccc3C2)ccn1,3.2,nt,13.2,-0.3%,nt
COc1cc(OC)cc(C(=O)Nc2ccc3nc4n(c(=O)c3c2)CCCC4)c1,70.1*,nt,27.2*,-1.0%,nt
CC(=O)Oc1ccccc1[C@@H]1OCCN1C(C)=O,nt,nt,nt,nt,1.9%
Cc1cc(C)n2ncc(/C(N)=N/OC(=O)Nc3ccc(Cl)cc3)c2n1,48.0,nt,20.2*,-2.3%,nt
O=C(CSc1ncc(-c2ccccc2)nn1)NCc1ccco1,-4.5,-3.8%,-2.0,-6.0%,6.8%
COCCn1c(C)cc(/C=C2\NC(=S)N(C)C2=O)c1C,46.9*,28.8%,17.2*,19.2%,-34.1%
CCOC(=O)N1CCN(c2ccc(C(=O)c3ccccc3)cc2F)CC1,77.2*,?,28.6*,-10.1%,-9.2%
Nc1nn2cc(-c3ccccc3)nc2c2ccccc12,70.4*,?,30.5*,3.1%,-18.6%
Cc1cc(C)cc(NC(=O)Cn2nnc(-c3ccccc3F)n2)c1,nt,-17.4%[46.1 µM],nt,nt,nt
CCOCCC(=O)Nc1ccc2c(c1)c(=O)n(C)n2C/C=C/c1ccccc1,nt,nt,nt,0.8%,nt
O=C(COc1ccccc1Cl)N1CCc2ccccc21,100.6*,-0.3%,41.2*,11.7%,?
O=C(/C=C/c1ccccc1Cl)Nc1nc(-c2cccs2)ns1,nt,?,nt,nt,4.5%[46.1 µM]
SMILES,Shiga inhibitor,LASV entry inh,CHX counter,AMA1 RON2 block,MARV entry inh
Cc1cc2n(n1)C(c1ccccc1)Nc1ccccc1-2 (stereo not given),13.7,?,8.9,19.1%,2.9%
COc1ccc(C2Nc3ccccc3C(=O)N2c2ccccc2)cc1CSc1ccccn1 (stereo not given),1.9,-5.4%,7.9,0.0%,7.3%
COc1ccc2c(c1)CCc1c(C(=O)NCc3cccnc3)noc1-2,22.9,13.6%,12.2*,-3.6%,?
Cc1ccc(C2/C(=C(/O)c3cnn(-c4ccccc4)c3C)C(=O)C(=O)N2CCN2CCOCC2)o1 (stereo not given),74.8*,?,56.3*,7.2%,9.9%
Cc1ccc(NC2=CC(c3ccccc3F)N(c3ccc(C)cc3)C2=O)cc1 (stereo not given),nt,0.9%[46.1 µM],nt,nt,-10.4%[46.1 µM]
O=C(NCCc1ccccc1)c1ccc(Cl)c(S(=O)(=O)N2CCOCC2)c1,30.7,?,24.2*,0.0%,-1.9%[46.1 µM]
O=C(NNC(=S)Nc1ccccc1)c1cccs1,47.1*,2.3%,37.8*,72.5%,-14.5%
